Sampled rows, rich in hits. Any-hit rate of the full collection: about 3.1%.
BoNT-A LC inh2 – BoNT/A light chain protease inhibitors, primary screen, biochemical, flow cytometry, MLPCN library | actives 0.17% (n = 360,000) | multiplex microsphere protease substrate cleavage | inhibition, % at 10 µM | AID 588499, 2011
BoNT-F LC inh – BoNT/F light chain protease inhibitors, primary screen, biochemical, flow cytometry, MLPCN library. actives 0.22% (n = 360,000). Multiplex microsphere protease cleavage assay. inhibition, % at 10 µM; in the data active = inhibition above about 35%, passing the limit was not always enough; inconclusive = no clear call, values can overlap the other calls
Autofluor counter – compound fluorescence in toxin protease inhibitor counterscreen; compound autofluorescence counterscreen, microsphere flow cytometry; active compounds read high; fluorescence intensity (concentration not given with the values); actives 3.1% (n = 360,000); in the data active = fluorescence intensity above about 16000; inconclusive = no clear call, values can overlap the other calls
Anthrax LF prot – Bacillus anthracis LF protease inhibitors, primary screen, biochemical, multiplex microsphere, MLPCN library; multiplex microsphere protease cleavage assay; inhibition, % at 10 µM; actives 0.12% (n = 360,000); AID 588501, 2011
Target sequence (P15917 whole entry, looked up): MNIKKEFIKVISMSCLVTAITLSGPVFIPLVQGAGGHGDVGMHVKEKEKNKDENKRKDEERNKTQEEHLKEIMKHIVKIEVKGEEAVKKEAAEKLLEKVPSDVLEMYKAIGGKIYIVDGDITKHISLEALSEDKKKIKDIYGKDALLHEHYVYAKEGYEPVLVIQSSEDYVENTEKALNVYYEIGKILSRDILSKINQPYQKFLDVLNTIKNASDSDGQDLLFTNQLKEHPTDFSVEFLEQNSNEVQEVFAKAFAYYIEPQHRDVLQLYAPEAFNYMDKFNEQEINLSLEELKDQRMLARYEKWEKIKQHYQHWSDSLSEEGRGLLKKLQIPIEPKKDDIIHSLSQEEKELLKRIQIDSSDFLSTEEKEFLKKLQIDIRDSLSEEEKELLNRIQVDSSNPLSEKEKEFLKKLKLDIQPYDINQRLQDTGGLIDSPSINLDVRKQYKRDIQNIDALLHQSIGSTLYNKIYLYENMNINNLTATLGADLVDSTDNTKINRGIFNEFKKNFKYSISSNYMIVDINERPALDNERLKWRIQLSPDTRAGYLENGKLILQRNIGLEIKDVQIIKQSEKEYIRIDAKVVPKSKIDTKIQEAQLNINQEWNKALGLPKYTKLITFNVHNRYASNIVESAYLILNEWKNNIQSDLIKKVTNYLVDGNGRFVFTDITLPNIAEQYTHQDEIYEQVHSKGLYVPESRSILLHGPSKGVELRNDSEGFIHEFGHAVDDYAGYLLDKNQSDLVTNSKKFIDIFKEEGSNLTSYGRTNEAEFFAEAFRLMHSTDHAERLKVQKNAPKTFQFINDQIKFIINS
PriA SSB inh – inhibitors of Klebsiella pneumoniae PriA binding to SSB C-terminal tail, primary screen, biochemical, AlphaScreen | inhibition, % at 33 µM | AlphaScreen SSBct-PriA binding, biotinylated peptide | actives 0.6% (n = 430,000) | AID 1272365, 2023 | PriA–SSB C-terminal tail interaction (Klebsiella pneumoniae); in the data active = inhibition mostly above about 37%, no sharp cut-off; inactive = mostly below about 20%
BoNT-A LC CP1 – BoNT/A light chain protease inhibitors, confirmation, biochemical, flow cytometry, cherry pick 1. inhibition, % at 10 µM. multiplex microsphere protease assay. shares compounds with BoNT-F LC inh. actives 3% (n = 720); in the data active = inhibition above about 32%
BoNTF LC inh 1 – BoNT/F light chain protease inhibitors, confirmation, biochemical, flow cytometry, cherry pick 1. inhibition, % at 10 µM. 720 tested, under 10 active. shares compounds with BoNT-F LC inh. multiplex microsphere protease cleavage assay; call rule not given here
Anthrax LF CP1 – Bacillus anthracis LF protease inhibitors, confirmation, biochemical, multiplex microsphere, cherry pick 1. shares compounds with BoNT-F LC inh. multiplex microsphere protease cleavage assay. inhibition, % at 10 µM. 720 tested, under 10 active; call rule not given here
Numbers stand for hits; 0 = inactive; ? = inconclusive; - = no result given. Cut-off read from the data, not from the text of the source, unless noted: active = inhibition above about 30%; inconclusive = no clear call, values can overlap the other calls; inactive = below that.

SMILES	BoNT-A LC inh2	BoNT-F LC inh	Autofluor counter	Anthrax LF prot	PriA SSB inh	BoNT-A LC CP1	BoNTF LC inh 1	Anthrax LF CP1
COC(=O)c1sccc1S(=O)(=O)NCC(OC)c1ccc(Cl)s1 (stereo unspecified)	-	-	-	-	0	-	-	-
O=C1N(c2ccccc2)c2ccccc2C1(O)C(F)(F)F (stereo unspecified)	0	0	0	36	0	0	0	0
COc1ccc(Br)cc1C=NNC(=O)CNC(=O)/C=C/c1ccccc1	-	-	-	-	0	-	-	-
CCc1ccc(-c2cc(C(F)(F)F)n3nc(C(=O)Nc4cnn(Cc5ccc(C)cc5)c4)cc3n2)s1	0	0	0	0	0	0	0	0
O=C(NC1CCCCCC1)C1CCCN(c2ncccn2)C1 (stereo unspecified)	79	0	0	0	0	0	0	0
CCCC(=O)Nc1nnc(SCC(=O)NCc2ccc3c(c2)OCO3)s1	0	39.5	0	0	0	0	0	0
Nc1c(O)ccc2cccnc12	-	-	-	-	0	-	-	-
COc1ccc(C(=O)NCc2ccc3[nH]c(C)cc3c2)cc1OC	64.8	0	0	0	0	0	0	0
CCCn1c(=O)c2c(nc3n2CCCN3Cc2ccccc2)n(C)c1=O	0	41	0	0	0	0	0	0
Cc1ccc(C(=O)N(CCC2=CCCCC2)c2c(N)n(Cc3ccccc3)c(=O)[nH]c2=O)o1	31.0	0	0	?	0	0	0	0
CCN(CC)C(=O)c1ccc(NC(=O)c2cccc(S(=O)(=O)N3CCN(Cc4ccccc4)CC3)c2)cc1	57.4	0	?	0	0	0	0	0
O=C(c1cc(-c2ccccc2)nc2ccccc12)N1CCc2ccccc2C1	0	0	0	0	0	-	-	-
O=C1CNC(=S)N1c1nc2ccccc2s1	0	?	0	32.2	0	0	0	0
CC(=O)c1ccc(S(=O)(=O)Nc2ccc(C(=O)N3CCC3)cc2)cc1	0	40	0	0	0	0	0	0
O=[N+]([O-])c1ccc(N(c2ccccc2)c2ccccc2)cc1	58.2	0	21531	46.7	0	0	0	0
COc1ccc(C(=O)CSc2nnc(CN3CCCC3)n2-c2ccc(F)cc2)c(OC)c1	0	38.7	0	0	0	0	0	0
CN(C)CCN(CC1CCCN(Cc2ccccc2F)C1)C(=O)c1ccc(Cl)cc1 (stereo unspecified)	0	44	0	0	0	0	0	0
COc1ccc2nc(C)cc(Nc3ccc(C(=O)O)cc3)c2c1	0	39	0	0	0	0	0	0
COc1ccc(N2C(=O)N(CC(=O)NC3CCCC3)c3ccccc3S2(=O)=O)cc1OC	-	-	-	-	0	-	-	-
COc1ccc(Cl)cc1NC(=O)CSc1ncc(S(=O)(=O)c2cccs2)c(N)n1	-	-	-	-	0	-	-	-
Cc1nn(C)c(C)c1NC(=O)c1cc2nc(-c3ccco3)cc(C(F)(F)F)n2n1	0	0	0	0	0	0	0	0
O=C(CSc1nc2c(cnn2-c2ccc(Cl)cc2)c(=O)[nH]1)NCc1ccc2c(c1)OCO2	-	-	-	-	0	-	-	-
O=C(COC(=O)c1ccc(O)cc1)Nc1ccc(S(=O)(=O)N2CCCC2)cc1	0	0	0	0	0	-	-	-
Cc1c(C(=O)O)sc2nc(-c3cccs3)cc(C(F)(F)F)c12	0	0	0	0	0	0	0	0
Cc1cccc(NS(=O)(=O)c2cc(OCC(N)=O)c(C)cc2Cl)c1	0	0	0	0	0	-	-	-
SMILES	BoNT-A LC inh2	BoNT-F LC inh	Autofluor counter	Anthrax LF prot	PriA SSB inh	BoNT-A LC CP1	BoNTF LC inh 1	Anthrax LF CP1
O=C(Nc1cccc(O)c1)c1cccc(S(=O)(=O)Nc2cccc(O)c2)c1	0	0	0	0	0	0	0	0
O=C(O)c1ccc(NS(=O)(=O)c2ccc(C(=O)Nc3ccccc3)cc2)cc1	0	0	0	0	0	0	0	0
OC1CN=C2CCCc3c2n(c2ccc(Cl)cc32)C1 (stereo unspecified)	54.3	0	0	41.7	0	0	0	0
CCN(Cc1ccccc1)C(c1cc2cc(C)ccc2[nH]c1=O)c1nnnn1CCOC (stereo unspecified)	0	0	0	0	0	0	0	0
COc1ccc(-c2c(C)nn3c(N)c(-c4ccccc4)cnc23)cc1OC	0	40	0	0	0	0	0	0
Cc1ccc(S(=O)(=O)N2CCCN(c3nc4cc(C)ccc4cc3C#N)CC2)cc1	39.6	0	0	0	0	0	0	0
Cn1ncc(Br)c1C(=O)NN=Cc1ccc(OS(=O)(=O)c2ccccc2)cc1	-	-	-	-	0	-	-	-
CC1(C)CC(NC(=O)c2cccc([N+](=O)[O-])c2)CC(C)(C)N1	0	0	0	29.9	0	0	0	0
CC1=NN(c2ccccc2)C(=O)/C1=C\C=C\c1ccccc1	-	-	-	-	0	-	-	-
Cc1cc(C)c2cc(CN(CCCO)S(=O)(=O)c3ccccc3F)c(=O)[nH]c2c1	0	0	0	0	0	-	-	-
Cc1ccccc1Cn1cc(NC(=O)c2cc3nc(-c4ccco4)cc(C(F)(F)F)n3n2)cn1	0	0	0	0	0	0	0	0
O=C(c1ccccc1Br)N1CCCC(c2nc(-c3cccs3)no2)C1 (stereo unspecified)	0	0	0	0	0	-	-	-
O=C(c1ccc(Br)cc1)c1cc2ccc(O)cc2oc1=O	0	0	0	0	0	-	-	-
CCc1nc2ccccc2n1CCC(N)=O	-	-	-	-	0	-	-	-
S=c1[nH]nc(Cc2ccccc2)n1-c1ccc(Cl)cc1	0	0	0	0	0	-	-	-
COc1ccc(S(=O)(=O)NCC2(O)CCCC2)cc1F	-	-	-	-	0	-	-	-
COC(=O)c1sccc1S(=O)(=O)N1CCC(Oc2cnccn2)CC1	-	-	-	-	0	-	-	-
CCOc1ccc(/C=C/C2=Cc3c(sc(NC(=O)CSc4n[nH]c(N)n4)c3C#N)C(C)(C)C2)cc1	85	37	0	58	0	0	0	0
Cc1ccc2c(n1)sc1c(-c3ccc(Br)cc3)c(C#N)c(N)nc12	44.0	0	?	0	0	0	0	0
Cc1cc(C)c(C(=O)NCC2CCN(C3CCCC3)CC2)c(C)c1	-	-	-	-	0	-	-	-
Cc1nc2c([nH]1)CC(C(=O)NCC1COc3ccccc3O1)CC2 (stereo unspecified)	-	-	-	-	0	-	-	-
CCc1nnc(NC(=O)CN2CCN(Cc3ccccc3Cl)CC2)s1	0	?	0	42.3	0	0	0	0
Cc1ccsc1/C=C/C1=Cc2c(sc(NC(=O)CSc3n[nH]c(N)n3)c2C#N)C(C)(C)C1	44	0	18756	33	0	0	0	0
COc1ccc(-c2csc(CN3CCN(C(=O)CCc4ccccc4)CC3)n2)cc1	-	-	-	-	0	-	-	-
CCCc1cc(C(=O)Nc2ccn(Cc3ccc(C)cc3)n2)no1	0	0	0	0	0	-	-	-

Screening results as filed in PubChem BioAssay.
